Assay outcomes as filed in PubChem BioAssay.
Most compounds without a hit are left out; they make up all but 11% or so of the library.
HPGD block – HPGD (human) dehydrogenase inhibition | AID 894 | 150,000 tested, 4.3% active | purified HPGD, NADH fluorescence kinetic, PGE2 substrate | P15428 | Potency, µM, inactives show at the top dose activity change, negative = inhibition, hits mostly inhibitors; further: potency means the concentration at half of the fitted maximal effect
Target sequence (P15428 whole entry, looked up): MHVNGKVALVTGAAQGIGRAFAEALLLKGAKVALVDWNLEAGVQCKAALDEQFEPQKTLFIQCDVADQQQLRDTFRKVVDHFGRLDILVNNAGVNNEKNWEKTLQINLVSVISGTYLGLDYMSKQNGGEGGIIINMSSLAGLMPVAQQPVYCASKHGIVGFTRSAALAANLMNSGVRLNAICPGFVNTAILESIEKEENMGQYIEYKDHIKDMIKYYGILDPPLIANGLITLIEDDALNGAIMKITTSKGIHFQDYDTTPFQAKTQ
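20 nM HPGD preincubated 15 min at room temperature with compound in 50 mM Tris-HCl pH 8, 0.01% Tween 20. Started with 1 mM NAD+ and 30 uM prostaglandin E2; NADH fluorescence (360/450 nm) read 5 times over 30-s intervals, last minus first.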
IMPase Li cell – membrane-permeable IMPase blocker, potentiated with lithium | CHO-M1 cells, IP1 TR-FRET (IP-One), carbachol + lithium | Potency, µM (series often up to 59.4 µM), inactives show top-dose activity, negative = IMPase inhibition, most hits filed as inhibitors | 210,000 tested, 0.35% active; active means well fitted inhibition curve with a large enough effect; inconclusive means small, poorly fitted or top-dose-only effect; inactive means no such curve, though single readings can be large or run the other way;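 further: IP1 builds up when IMPase is blocked and the TR-FRET signal falls; potency means the concentration at half of the fitted maximal effect; plate controls were basal vehicle for no effect and high inhibitor control for full effect; nearly all actives have a fitted effect of over 50% in size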
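CHO-M1, 2000 cells/well, 16–30 h culture; cpd + low Li+, 30 min 37C; lysis with d2-IP1/Eu-anti-IP1 Ab, 10 min RT; TR-FRET 665/620 ratio and 620 channel; AC50 via Hill.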
PNC inhibitor – blocks assembly of the perinucleolar compartment; PC3M PTB-GFP, PNC prevalence imaging, 16 h; stronger effect = lower value; activity change (PNC), negative = inhibition, % at 10 µM; 140,000 tested, 3.1% active; AID 2417;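 active means readout at or below -70, meaning at least 70% loss of cells showing the perinucleolar compartment, a nuclear body marking cancer cells; inconclusive means readout between -30 and a set limit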;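 further: plate controls were DMSO wells for no effect and camptothecin positive control wells for full effect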
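Compounds are pinned in duplicate onto adhered PC3M cells stably expressing GFP-tagged PTB and incubated 16 h at 37 C. Cells are then fixed, nuclei stained with Hoechst, and PNC-positive cells counted.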
IMPase inh – IMPase inhibition in cells; P97697; CHO-M1 cells, IP1 accumulation, HTRF TR-FRET ratio; inhibition (IP1 accumulation), % at 46.1 µM; 120,000 tested, under 10 active; active means well fitted curve in the direction sought with a large enough effect in the signal ratio, not every such curve was filed as active; inconclusive means small, poorly fitted or top-dose-only effect, or a change in a side signal; inactive means no such curve, though single readings can be large or run the other way; the % refers to the signal ratio;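 further: cells stimulated with carbachol in lithium chloride buffer; plate controls were DMSO basal wells for no effect and reference inhibitor wells for full effect; higher means more IMPase inhibition seen as more IP1 and lower FRET ratio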
Target sequence (P97697 whole entry, looked up): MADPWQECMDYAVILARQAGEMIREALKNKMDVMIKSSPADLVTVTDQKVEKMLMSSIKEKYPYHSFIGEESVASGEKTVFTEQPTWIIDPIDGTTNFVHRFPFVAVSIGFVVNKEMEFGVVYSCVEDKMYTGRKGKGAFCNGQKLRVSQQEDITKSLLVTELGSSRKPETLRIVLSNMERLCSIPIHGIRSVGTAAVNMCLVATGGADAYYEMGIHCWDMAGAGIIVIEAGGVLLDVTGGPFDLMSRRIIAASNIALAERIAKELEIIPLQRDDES
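Cellular IMPase inhibition is scored as a rise in cytosolic IP1, detected by competitive TR-FRET between d2-labelled IP1 and a europium anti-IP1 antibody. M1-expressing CHO cells were stimulated with carbachol for 30 min at 37C, with lithium (50 mM LiCl) present in the buffer.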
ALDH1A1 block – ALDH1A1 (human) enzyme inhibition; Potency, µM (doses to about 75.3 µM), inactives show at the top dose activity, negative = inhibition, usual class: inhibitors; P00352; 220,000 tested, 7.3% active; Purified ALDH1A1, NADH fluorescence, propionaldehyde substrate;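 further: potency means the concentration at half of the fitted maximal effect; plate controls were no enzyme wells and a reference inhibitor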
* marks the source's active call; other numbers are inactive results; [ ] = dose if it differs, or a comment. Unless noted, the call rests on the fitted dose curve; in most records, active means well fitted inhibition curve with a large enough effect (not every such curve was filed as active); inconclusive means small, poorly fitted or top-dose-only effect, or another doubt; inactive means no such curve, though single readings can be large or run the other way. Unless noted, on the % scale 0 is the no-effect control and ±100 the full control effect.

`CCOC(=O)c1ccc(NC(=O)Cn2nnc(-c3ccccc3)n2)cc1` gave PNC inhibitor inconclusive, IMPase inh -3 and ALDH1A1 block 25µM*.
O=C(/C=C/c1ccc(F)cc1)NCCc1ccc2c(c1)OCCO2 was read as HPGD block 3%, IMPase Li cell -2%, PNC inhibitor inconclusive, IMPase inh 4 and ALDH1A1 block 6%.
Screening O=C(O)/C=C/c1cn(-c2ncc(C(F)(F)F)cc2Cl)c2ccccc12 returned HPGD block 2µM*, IMPase Li cell -9%[38.3 µM], PNC inhibitor inconclusive, IMPase inh 24 and ALDH1A1 block -15%.
COc1cc2c(cc1/C=C1/NC(=O)N(CC(=O)Nc3ccccc3)C1=O)OCO2 was read as IMPase Li cell -3% and ALDH1A1 block 10%.
Screening Cn1ncc2c(Nc3ccccc3Br)ncnc21 returned HPGD block -10%, IMPase Li cell 13%[38.3 µM], PNC inhibitor 11, IMPase inh -4 and ALDH1A1 block -4%.
COc1ccc2ccccc2c1/C=N/NC(=S)NCCN1CCOCC1 was read as IMPase Li cell 4% and ALDH1A1 block 1%.
COCCn1nnnc1CN1CCC(C)CC1 was read as HPGD block -7%, IMPase Li cell 6%, PNC inhibitor -100*, IMPase inh -2 and ALDH1A1 block inconclusive.
O=C(NCc1ccccc1)C1(c2cccc(F)c2)CCCC1 was read as IMPase Li cell 10% and ALDH1A1 block 6%.
`Cc1cc2c(cc(C(=O)OCC(=O)NCc3ccco3)n2C)s1` gave HPGD block 14µM*, IMPase Li cell -13%[38.3 µM], PNC inhibitor 23, IMPase inh 3 and ALDH1A1 block -20%.
`CCCCCn1c(CN2CCN(c3cccc(Cl)c3)CC2)nc2c1c(=O)n(C)c(=O)n2C` gave HPGD block -12%, IMPase Li cell 8%[38.3 µM], PNC inhibitor -5, IMPase inh 15 and ALDH1A1 block 3.5µM*.
OC[C@H]1O[C@@H](n2cnc3c(NC4CCCC4)ncnc32)[C@H](O)[C@@H]1O was read as HPGD block -7%, IMPase Li cell 4%, PNC inhibitor -115* and ALDH1A1 block 1%.
`O=C(CSc1ncccc1-c1nc2ccccc2[nH]1)N1CCN(c2ccccc2F)CC1` gave HPGD block inconclusive, IMPase Li cell 10µM*, PNC inhibitor -20, IMPase inh inconclusive and ALDH1A1 block inconclusive.
COC(=O)c1cc(Br)c(=O)n(-c2cc(C)on2)c1 was read as HPGD block -17%, IMPase Li cell 10µM*, PNC inhibitor -24, IMPase inh inconclusive and ALDH1A1 block -1%.
For CS(=O)(=O)c1ccc2nc(NC(=O)CN3C(=O)C4CC=CCC4C3=O)sc2c1 (stereo not given) the results were IMPase Li cell -5% and ALDH1A1 block 13µM*.
O=S(=O)(O)c1ccc2c(N=Nc3c(O)ccc4ccccc34)cccc2c1 was read as HPGD block -4%, IMPase Li cell 2% and ALDH1A1 block -11%[13.5 µM].
`CCOC(=O)c1cc(=O)[nH]c2ccccc12` gave IMPase Li cell 0% and ALDH1A1 block 0%.
Cc1ccc(C(=O)O)cc1-c1ccc(C=C2C(=O)c3ccccc3C2=O)o1 was read as IMPase Li cell -2% and ALDH1A1 block 5µM*.
`Cc1ccc2nc(-c3ccc(SCC(=O)Nc4ccc5c(c4)OCCO5)nc3)[nH]c2c1` gave HPGD block inconclusive, IMPase Li cell 14%, PNC inhibitor 15 and ALDH1A1 block inconclusive.
N#C/C(=C\c1ccc(O)c(O)c1)C(=O)NCCCc1ccccc1 was read as HPGD block 32µM*, IMPase Li cell 12%, PNC inhibitor 8, IMPase inh 10 and ALDH1A1 block inconclusive.
`CCOC(=O)C1CCN(C(c2cc3ccc(C)cc3[nH]c2=O)c2nnnn2C2CCCCC2)CC1` (stereo not given) gave HPGD block -23%, IMPase Li cell inconclusive, PNC inhibitor 15, IMPase inh 17 and ALDH1A1 block inconclusive.
Screening Cc1nc(NCCCO)c(C#N)c2c1COC(C)(C)C2 returned PNC inhibitor -122*, IMPase inh 6 and ALDH1A1 block inconclusive.
Screening C(=Nc1cnc2ccccc2c1)c1ccc2ccccc2n1 returned HPGD block inconclusive, IMPase Li cell -7% and ALDH1A1 block inconclusive.
O=C(CC1NCCNC1=O)Nc1ccc2c(c1)OCO2 (stereo not given) was read as HPGD block -8%, IMPase Li cell 41%[38.3 µM], PNC inhibitor -91*, IMPase inh 5 and ALDH1A1 block -4%.
C=CCc1ccccc1OCC(O)CN1CCN(C(=O)OCC)CC1 (stereo not given) was read as HPGD block -16%, IMPase Li cell 14%[38.3 µM], PNC inhibitor inconclusive, IMPase inh 0 and ALDH1A1 block 20µM*.
For Cc1ccc(-n2c(CNc3ccc(F)cc3)nnc2SCC(N)=O)cc1 the results were PNC inhibitor 5, IMPase inh 3 and ALDH1A1 block -2%.
Screening CC(C)(C)c1ccc(OCC(=O)NCc2ccco2)c(Br)c1 returned HPGD block -27%, IMPase Li cell 1%[38.3 µM], PNC inhibitor -15, IMPase inh 10 and ALDH1A1 block 18µM*.
Cc1ccc(C(=O)NC(=S)NCc2ccco2)cc1 was read as IMPase Li cell 2% and ALDH1A1 block inconclusive.
For COc1ccccc1CN1CCC2(CCNCC2)CC1 the results were HPGD block -12%, IMPase Li cell 5% and ALDH1A1 block 8%.
Screening CCC(=O)OCCn1c(=O)c2cc3c(=O)n(CCOC(=O)CC)c(=O)c3cc2c1=O returned HPGD block -3%, IMPase Li cell 2%[38.3 µM], PNC inhibitor inconclusive, IMPase inh -6 and ALDH1A1 block -8%.
COCCNc1nc(C)nc2c1nc(-c1ccccc1)n2CCN1CCCC1 was read as HPGD block inconclusive, IMPase Li cell -4% and ALDH1A1 block inconclusive.
Screening COc1ccc(C(=O)N2CCC(C(=O)Nc3ccccc3Cl)CC2)cc1 returned IMPase inh -3.
N/C(=N\OC(=O)COc1ccc2ccccc2c1)c1cccnc1 was read as HPGD block -28%, IMPase Li cell 23%, PNC inhibitor -15 and ALDH1A1 block inconclusive.
